# “And” between values parts separate entries of the source, which are not always exact repeats. Equal values may be shown once. Results filed as inconclusive are left out. The source made the active and inactive calls.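 Rule for the calls, unless noted: active = normalized viability below 100% at a tested concentration; inactive = the rest.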
# Columns and labels:
# [1] = viability loss in pontine glioma line – cell-based, SU-DIPG-XXV, MIPE5.0, CellTiter-Glo, qHTS, dose response (AID 1347065; cut-off not given, nearly all actives have AC50 up to about 26 µM;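 note: cells exposed to compound for 48 hours before ATP readout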); settings: CellTiter-Glo ATP luminescence
# [2] = SU-DIPG-VI glioma cell viability, MIPE4.0 library, CellTiter-Glo luminescence, qHTS (AID 1347066; cut-off not given, nearly all actives have AC50 up to about 30 µM;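 note: cells exposed to compound for 48 hours before readout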); settings: CellTiter-Glo ATP luminescence
# [3] = JHH-DIPG-1 glioma cell viability, MIPE5.0 library, CellTiter-Glo luminescence, qHTS (AID 1347067; cut-off not given, nearly all actives have AC50 up to about 26 µM;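 note: cells exposed to compound for 48 hours before readout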); settings: JHH-DIPG-1 glioma viability, CellTiter-Glo ATP luminescence
# [4] = SU-DIPG-XXV glioma cell viability, MIPE5.0 library, qHTS (AID 1347068; cut-off not given, nearly all actives have IC50 up to about 30 µM)
# [5] = sensitizers of A549 cells to miR-34 induction, primary screen, imaging, A549 dox-inducible miR-34, nuclei and caspase counts (AID 1347080;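 active = compounds whose cell count with miR-34 switched on is under 0.7 times the count with it off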); settings: A549 miR-34 inducible, Hoechst nuclei count, 48 h
# [6] = survival rescue of mitochondrial mutant cells in low glucose, primary screen, MELAS cybrids, Rieske KO mouse fibroblasts, CellTiter-Glo (AID 1508586;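 active = mean z-score across replicates of 1.96 or higher in either the MELAS or the Rieske mutant cell line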;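 note: z relative to plate mean and SD of compound and empty wells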)
# [7] = target: NAD(+) hydrolase SARM1 (Homo sapiens) (UniProt Q6SZW1); assay: SARM1 TIR NADase inhibitors, cell lysate, NAD-Glo luminescence (AID 1508614;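 active = compound whose remaining NAD level is above about 45 nM, limit read from the data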;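 note: higher remaining NAD means stronger inhibition of SARM1 NADase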); settings: SAM-TIR HEK293T lysate NADase, at 1 µM, stronger effect = higher value
# Chain of NAD(+) hydrolase SARM1 (Homo sapiens) (Q6SZW1 whole entry, looked up): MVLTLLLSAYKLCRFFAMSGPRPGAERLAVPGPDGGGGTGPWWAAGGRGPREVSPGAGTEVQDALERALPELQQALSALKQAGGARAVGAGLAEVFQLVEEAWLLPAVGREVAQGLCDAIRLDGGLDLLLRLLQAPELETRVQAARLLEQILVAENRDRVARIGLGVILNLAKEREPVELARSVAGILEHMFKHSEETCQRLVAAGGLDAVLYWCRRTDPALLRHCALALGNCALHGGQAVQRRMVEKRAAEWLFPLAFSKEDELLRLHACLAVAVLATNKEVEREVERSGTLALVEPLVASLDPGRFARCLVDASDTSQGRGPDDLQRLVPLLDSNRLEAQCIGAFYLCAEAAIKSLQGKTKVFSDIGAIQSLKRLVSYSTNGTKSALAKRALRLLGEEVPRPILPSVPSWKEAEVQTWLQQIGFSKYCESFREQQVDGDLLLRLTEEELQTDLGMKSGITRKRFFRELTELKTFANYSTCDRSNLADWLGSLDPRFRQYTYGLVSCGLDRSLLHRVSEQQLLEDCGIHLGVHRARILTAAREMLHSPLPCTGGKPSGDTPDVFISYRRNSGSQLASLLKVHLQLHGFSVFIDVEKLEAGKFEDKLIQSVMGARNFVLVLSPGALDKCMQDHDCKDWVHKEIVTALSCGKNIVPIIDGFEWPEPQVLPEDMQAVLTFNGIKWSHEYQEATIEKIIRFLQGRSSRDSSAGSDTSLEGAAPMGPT
# [8] = viability rescue of complex I mutant cybrids, primary screen, cell-based, galactose medium, ATP luminescence (AID 1645843;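 active = z-score of at least 1.8 in each of two replicates, scored against plate mean and spread of sample wells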;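 note: positive z means more ATP and so rescue of galactose-driven cybrid death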); settings: complex I mutant cybrid cells, 72 h, stronger effect = higher value
# [9] = target: Mitogen-activated protein kinase 7 (Homo sapiens) (UniProt Q13164); assay: ERK5 transactivation activators in reporter cells, primary screen, cell-based, HTS (AID 1508626;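 active = luciferase signal above three times the same-plate solvent-only control wells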;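 note: luciferase driven by Gal4-ERK5 fusion binding five Gal4 sites before minimal TATA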); settings: HeLa Gal4-ERK5 transactivation, 18 h, at 5 µM, stronger effect = higher value
# Chain of Mitogen-activated protein kinase 7 (Homo sapiens) (Q13164 whole entry, looked up, the tested form may be a part): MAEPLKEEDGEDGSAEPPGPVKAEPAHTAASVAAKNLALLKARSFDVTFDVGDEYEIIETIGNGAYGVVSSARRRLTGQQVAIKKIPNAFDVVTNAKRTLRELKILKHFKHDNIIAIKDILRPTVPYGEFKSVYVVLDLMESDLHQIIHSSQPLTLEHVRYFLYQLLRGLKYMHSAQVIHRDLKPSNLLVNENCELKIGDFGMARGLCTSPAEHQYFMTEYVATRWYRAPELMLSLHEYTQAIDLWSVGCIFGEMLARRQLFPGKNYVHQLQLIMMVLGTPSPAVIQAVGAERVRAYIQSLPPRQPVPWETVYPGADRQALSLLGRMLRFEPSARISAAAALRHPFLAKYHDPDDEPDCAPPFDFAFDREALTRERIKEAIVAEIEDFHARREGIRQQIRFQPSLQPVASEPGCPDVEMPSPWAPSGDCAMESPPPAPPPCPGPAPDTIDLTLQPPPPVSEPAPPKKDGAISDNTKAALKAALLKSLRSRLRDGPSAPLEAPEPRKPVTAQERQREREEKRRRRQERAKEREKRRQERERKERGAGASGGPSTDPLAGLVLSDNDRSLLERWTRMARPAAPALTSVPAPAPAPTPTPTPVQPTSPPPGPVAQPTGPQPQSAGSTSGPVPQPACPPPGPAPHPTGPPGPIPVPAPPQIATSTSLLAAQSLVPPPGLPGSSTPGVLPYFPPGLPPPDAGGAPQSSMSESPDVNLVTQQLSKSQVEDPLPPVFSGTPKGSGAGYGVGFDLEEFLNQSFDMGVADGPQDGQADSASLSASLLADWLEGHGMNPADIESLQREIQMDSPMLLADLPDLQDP
# [10] = modifiers of HSF1 nuclear foci, imaging, Selleck Cancer Library (AID 1347162; in the data active = plate-normalised HSF1 focus index below about 0.46); settings: human cells, at 10 µM; SSMD: measured here: HSF1 foci SSMD mean; cell count: measured here: cell number; plate-normalised HSF1 focus index: stronger effect = lower value
# [11] = ovarian cancer cell viability with rucaparib, profiling panel, oncology-focused library, rucaparib conditional (AID 1508598); settings: patient-derived ovarian cancer cells, CellTiter-Glo viability, 144 h, stronger effect = lower value
# [12] = stronger effect = lower value, cell number ratio, induced over uninduced
# [13] = measured here: relative caspase fold change +Dox/-Dox
# [14] = measured here: total cells with miR-34 induction, stronger effect = lower value
# [15] = measured here: total cells without miR-34 induction
# [16] = MELAS cybrid survival, CellTiter-Glo 48 h, stronger effect = higher value
# [17] = Rieske KO mouse fibroblast survival, CellTiter-Glo 72 h
compound,measurement,setting,value
CC(C)c1ccc2oc3nc(N)c(C(=O)O)cc3c(=O)c2c1,outcome,[1],inactive
same,outcome,[2],inactive
same,outcome,[3],inactive
same,outcome,[4],inactive
same,fold change,[5]; [12],0.955 (inactive)
same,fold change,[5]; [13],1.68
same,cell count,[5]; [14],9060
same,cell count,[5]; [15],9490
same,z-score,[6]; [16],0.841 (inactive)
same,z-score,[6]; [17],-1.05
same,remaining NAD,[7],10 nM (inactive)
same,z-score,[8],0.635 (inactive)
C[C@]12CC[C@@H]3c4ccc(O)cc4CC[C@H]3[C@@H]1C[C@@H](O)[C@@H]2O,outcome,[1],inactive
same,outcome,[2],inactive
same,AC50,[3],23.5 µM (active)
same,outcome,[4],inactive
same,fold change,[5]; [12],0.957 (inactive) and 0.899 (inactive)
same,fold change,[5]; [13],0.729 and 1.36
same,cell count,[5]; [14],9380 and 8690
same,cell count,[5]; [15],9810 and 9670
same,z-score,[6]; [16],0.707 (inactive) and -0.312 (inactive)
same,z-score,[6]; [17],0.79 and 0.38
same,remaining NAD,[7],10 nM (inactive)
same,luciferase signal,[9],64 AU (inactive)
same,z-score,[8],0.76 (inactive)
CCOc1cc(CC(=O)N[C@@H](CC(C)C)c2ccccc2N2CCCCC2)ccc1C(=O)O,outcome,[1],inactive
same,outcome,[2],inactive
same,outcome,[3],inactive
same,outcome,[4],inactive
same,fold change,[5]; [12],0.924 (inactive) and 0.888 (inactive) and 0.976 (inactive)
same,fold change,[5]; [13],0.881 and 1.49 and 4.38
same,cell count,[5]; [14],8510 and 8490 and 12000
same,cell count,[5]; [15],9210 and 9560 and 12300
same,z-score,[6]; [16],-0.407 (inactive)
same,z-score,[6]; [17],0.416
same,remaining NAD,[7],10 nM (inactive)
same,z-score,[8],3.92 (active)
Nc1ccc(S(N)(=O)=O)cc1,outcome,[1],inactive
same,outcome,[2],inactive
same,outcome,[3],inactive
same,outcome,[4],inactive
same,fold change,[5]; [12],0.863 (inactive) and 1.01 (inactive) and 0.955 (inactive)
same,fold change,[5]; [13],1.61 and 1.13 and 2.65
same,cell count,[5]; [14],8720 and 8600 and 12400
same,cell count,[5]; [15],10100 and 8510 and 12900
same,z-score,[6]; [16],-0.359 (inactive) and -1 (inactive)
same,z-score,[6]; [17],0.662 and -0.707
same,remaining NAD,[7],10 nM (inactive)
same,luciferase signal,[9],164 AU (inactive)
NCC1CCC(C(=O)O)CC1 (configuration not stated),outcome,[1],inactive
same,outcome,[2],inactive
same,outcome,[3],inactive
same,outcome,[4],inactive
same,fold change,[5]; [12],0.928 (inactive) and 0.834 (inactive)
same,fold change,[5]; [13],1.25 and 2.45
same,cell count,[5]; [14],8960 and 11200
same,cell count,[5]; [15],9660 and 13500
same,z-score,[6]; [16],-0.244 (inactive)
same,z-score,[6]; [17],-0.313
same,remaining NAD,[7],10 nM (inactive)
same,luciferase signal,[9],44 AU (inactive)
CCC[C@H](N[C@@H](C)C(=O)N1[C@H](C(=O)O)C[C@@H]2CCCC[C@@H]21)C(=O)OCC,outcome,[1],inactive
same,outcome,[2],inactive
same,outcome,[3],inactive
same,outcome,[4],inactive
same,fold change,[5]; [12],0.917 (inactive) and 0.847 (inactive)
same,fold change,[5]; [13],0.846 and 3.59
same,cell count,[5]; [14],9000 and 11500
same,cell count,[5]; [15],9820 and 13600
same,z-score,[6]; [16],0.628 (inactive)
same,z-score,[6]; [17],-0.272
same,remaining NAD,[7],10 nM (inactive)
same,luciferase signal,[9],156 AU (inactive)
COCCCOc1cc(C[C@@H](C[C@H](N)[C@@H](O)C[C@H](C(=O)NCC(C)(C)C(N)=O)C(C)C)C(C)C)ccc1OC,outcome,[1],inactive
same,outcome,[2],inactive
same,outcome,[3],inactive
same,outcome,[4],inactive
same,fold change,[5]; [12],0.948 (inactive)
same,fold change,[5]; [13],0.866
same,cell count,[5]; [14],8860
same,cell count,[5]; [15],9350
same,remaining NAD,[7],10 nM (inactive)
same,luciferase signal,[9],68 AU (inactive)
Cc1cnc(C(=O)O)c[n+]1[O-],outcome,[1],inactive
same,outcome,[2],inactive
same,outcome,[3],inactive
same,outcome,[4],inactive
same,fold change,[5]; [12],0.836 (inactive) and 0.829 (inactive)
same,fold change,[5]; [13],0.776 and 1.63
same,cell count,[5]; [14],6980 and 9220
same,cell count,[5]; [15],8340 and 11100
same,z-score,[6]; [16],0.0931 (inactive) and 0.196 (inactive) and -0.0621 (inactive)
same,z-score,[6]; [17],-1.45 and -0.0767 and -0.000299
same,remaining NAD,[7],10 nM (inactive)
same,z-score,[8],0.95 (inactive)
C[C@@H]1CN(c2c(F)c(N)c3c(=O)c(C(=O)O)cn(C4CC4)c3c2F)C[C@H](C)N1,outcome,[1],inactive
same,outcome,[2],inactive
same,outcome,[3],inactive
same,outcome,[4],inactive
same,fold change,[5]; [12],0.881 (inactive)
same,fold change,[5]; [13],1.37
same,cell count,[5]; [14],9500
same,cell count,[5]; [15],10800
same,z-score,[6]; [16],-0.149 (inactive) and 0.182 (inactive)
same,z-score,[6]; [17],-0.511 and -0.3
same,remaining NAD,[7],10 nM (inactive)
same,z-score,[8],0.565 (inactive)
CC(C)(C#N)c1cc(Cn2cncn2)cc(C(C)(C)C#N)c1,outcome,[1],inactive
same,outcome,[2],inactive
same,outcome,[3],inactive
same,outcome,[4],inactive
same,fold change,[5]; [12],0.875 (inactive) and 0.939 (inactive) and 0.952 (inactive)
same,fold change,[5]; [13],1 and 1.14
same,cell count,[5]; [14],8530 and 7350 and 9720
same,cell count,[5]; [15],9750 and 7820 and 10200
same,SSMD,[10],1.85
same,cell count,[10],7640
same,plate-normalised HSF1 focus index,[10],1.07 (inactive)
same,z-score,[6]; [16],-0.386 (inactive) and -0.452 (inactive) and -0.582 (inactive)
same,z-score,[6]; [17],0.599 and -0.518 and -0.151
same,viability,"[11]; at 0.000305 µM, OCI-C5x cells, with rucaparib 10 µM, 100% = cells with rucaparib alone",109% (inactive)
same,viability,"[11]; at 0.000305 µM, OCI-C5x cells, without rucaparib",102% (inactive)
same,viability,"[11]; at 0.000305 µM, OCI-P5x cells, with rucaparib 20 µM, 100% = cells with rucaparib alone",98.5% (active)
same,viability,"[11]; at 0.000305 µM, OCI-P5x cells, without rucaparib",90.6% (active)
same,viability,"[11]; at 0.00122 µM, OCI-C5x cells, with rucaparib 10 µM, 100% = cells with rucaparib alone",107% (inactive)
same,viability,"[11]; at 0.00122 µM, OCI-C5x cells, without rucaparib",98.9% (active)
same,viability,"[11]; at 0.00122 µM, OCI-P5x cells, with rucaparib 20 µM, 100% = cells with rucaparib alone",102% (inactive)
same,viability,"[11]; at 0.00122 µM, OCI-P5x cells, without rucaparib",95.3% (active)
same,viability,"[11]; at 0.00488 µM, OCI-C5x cells, with rucaparib 10 µM, 100% = cells with rucaparib alone",115% (inactive)
same,viability,"[11]; at 0.00488 µM, OCI-C5x cells, without rucaparib",107% (inactive)
same,viability,"[11]; at 0.00488 µM, OCI-P5x cells, with rucaparib 20 µM, 100% = cells with rucaparib alone",104% (inactive)
same,viability,"[11]; at 0.00488 µM, OCI-P5x cells, without rucaparib",100% (inactive)
same,viability,"[11]; at 0.0195 µM, OCI-C5x cells, with rucaparib 10 µM, 100% = cells with rucaparib alone",113% (inactive)
same,viability,"[11]; at 0.0195 µM, OCI-C5x cells, without rucaparib",107% (inactive)
same,viability,"[11]; at 0.0195 µM, OCI-P5x cells, with rucaparib 20 µM, 100% = cells with rucaparib alone",110% (inactive)
same,viability,"[11]; at 0.0195 µM, OCI-P5x cells, without rucaparib",104% (inactive)
same,viability,"[11]; at 0.0781 µM, OCI-C5x cells, with rucaparib 10 µM, 100% = cells with rucaparib alone",105% (inactive)
same,viability,"[11]; at 0.0781 µM, OCI-C5x cells, without rucaparib",109% (inactive)
same,viability,"[11]; at 0.0781 µM, OCI-P5x cells, with rucaparib 20 µM, 100% = cells with rucaparib alone",108% (inactive)
same,viability,"[11]; at 0.0781 µM, OCI-P5x cells, without rucaparib",109% (inactive)
same,viability,"[11]; at 0.313 µM, OCI-C5x cells, with rucaparib 10 µM, 100% = cells with rucaparib alone",103% (inactive)
same,viability,"[11]; at 0.313 µM, OCI-C5x cells, without rucaparib",108% (inactive)
same,viability,"[11]; at 0.313 µM, OCI-P5x cells, with rucaparib 20 µM, 100% = cells with rucaparib alone",112% (inactive)
same,viability,"[11]; at 0.313 µM, OCI-P5x cells, without rucaparib",113% (inactive)
same,viability,"[11]; at 1.25 µM, OCI-C5x cells, with rucaparib 10 µM, 100% = cells with rucaparib alone",115% (inactive)
same,viability,"[11]; at 1.25 µM, OCI-C5x cells, without rucaparib",115% (inactive)
same,viability,"[11]; at 1.25 µM, OCI-P5x cells, with rucaparib 20 µM, 100% = cells with rucaparib alone",111% (inactive)
same,viability,"[11]; at 1.25 µM, OCI-P5x cells, without rucaparib",112% (inactive)
same,viability,"[11]; at 5 µM, OCI-C5x cells, with rucaparib 10 µM, 100% = cells with rucaparib alone",130% (inactive)
same,viability,"[11]; at 5 µM, OCI-C5x cells, without rucaparib",115% (inactive)
same,viability,"[11]; at 5 µM, OCI-P5x cells, with rucaparib 20 µM, 100% = cells with rucaparib alone",115% (inactive)
same,viability,"[11]; at 5 µM, OCI-P5x cells, without rucaparib",109% (inactive)
same,remaining NAD,[7],10 nM (inactive)
same,z-score,[8],0.695 (inactive) and 0.735 (inactive)
O=C(O)c1cn(-c2ccc(F)cc2)c2cc(N3CCNCC3)c(F)cc2c1=O,outcome,[1],inactive
same,outcome,[2],inactive
same,outcome,[3],inactive
same,outcome,[4],inactive
same,fold change,[5]; [12],0.867 (inactive) and 0.86 (inactive)
same,fold change,[5]; [13],3.37 and 1.06
same,cell count,[5]; [14],11600 and 8760
same,cell count,[5]; [15],13400 and 10200
same,z-score,[6]; [16],0.702 (inactive) and 0.944 (inactive)
same,z-score,[6]; [17],0.262 and 0.886
same,remaining NAD,[7],14 nM (inactive)
same,luciferase signal,[9],72 AU (inactive)
same,z-score,[8],0.12 (inactive)

# — PubChem BioAssay
